Assay outcomes deposited in PubChem BioAssay by National Center for Advancing Translational Sciences (NCATS).
MCF10A rereplic = A quantitative high throughput screen for small molecules that induce DNA re-replication in MCF 10a normal breast cells; MCF 10A DNA re-replication, Hoechst nuclear intensity, 48 h; Potency, µM (doses to about 46.1 µM), without a hit: top-dose activity, positive = re-replication, actives largely listed as activators; 350,000 tested, 2.9% active; AID 624296, 2012; note: % of control where 0% means no effect; nearly all actives have a fitted effect of over 50% in size
HT1080NT lethal = qHTS for induction of synthetic lethality in tumor cells producing 2HG: qHTS for the HT-1080-NT fibrosarcoma cell line; HT-1080-NT fibrosarcoma viability, CellTiter-Glo ATP luminescence, 48 h; 360,000 tested, 1.6% active; Potency, µM (top dose mostly 46.1 µM), for the others: at the highest dose activity, negative = less viability, actives largely listed as cytotoxic;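 note: NT is the 2HG producing partner of a matched IDH1 knockdown line; 0% = DMSO-treated cells and -100% = media-only wells without cells; nearly all actives have a fitted effect of over 55% in size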
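Compounds were tested in concentration-response format on HT-1080-NT cells for 48 hours at 37 degrees C. Cell viability came from CellTiter-Glo luminescence; curves were classified by r2, response magnitude and activity.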
SW480 rereplic = A quantitative high throughput screen for small molecules that induce DNA re-replication in SW480 colon adenocarcinoma cells. SW480 DNA re-replication, Hoechst DNA content imaging, 48 h. Potency, µM (series often up to 46.1 µM), for the others: top-dose re-replication activation, most hits filed as activators. 340,000 tested, 1.8% active. AID 624297, 2012; note: % of control where 0% means no effect; nearly all actives have a fitted effect of over 55% in size
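250 cells/well; 23 nL cpd via pin tool; 48 hr, 37 C, 5% CO2; Hoechst 40 min; imager read of total nuclear intensity, ex 405/em 500-530 nm.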
KB-V1 cytotox = qHTS assay for MDR1-selective chemotherapeutics: Primary screen using the drug-selected MDR subline cells KB-V1; KB-V1 MDR cells viability, CellTiter-Glo, 72 h; Potency, µM (top dose mostly 46.1 µM), actives largely listed as cytotoxic; 400,000 tested, 3.4% active; note: % is set by controls: 0 for no effect and ±100 for the full control effect; nearly all actives have a fitted effect of over 60% in size
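Cells of the MDR subline KB-V1 are plated, dosed with compound at multiple concentrations, and incubated 72 h at 37 degrees C; CellTiter-Glo is then added and luminescence read after 10 min.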
KB-3-1 cytotox = qHTS assay for MDR1-selective chemotherapeutics: Primary screen using the parental adenocarcinoma cell KB-3-1; KB-3-1 viability, CellTiter-Glo ATP luminescence, 72 h; 400,000 tested, 1.4% active; AID 1347075, 2019; Potency, µM (series often up to 46.1 µM), actives largely listed as cytotoxic; note: % is set by controls: 0 for no effect and ±100 for the full control effect; nearly all actives have a fitted effect of over 60% in size
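Parental KB-3-1 adenocarcinoma cells in phenol-red-free DMEM with 10% FBS were pin-treated with compounds at several concentrations, incubated 72 h at 37 °C, and viability read by CellTiter-Glo luminescence; concentration-effect curves were fitted after normalization.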
HT1080 IDH1KD tx = qHTS for induction of synthetic lethality in tumor cells producing 2HG: qHTS for the HT-1080-IDH1KD cell line. Potency, µM (highest dose often 46.1 µM), for the others: at the highest dose activity, negative = toxicity, most hits filed as cytotoxic. HT-1080 IDH1 knockdown viability, ATP luminescence, 48 h. 360,000 tested, 2% active;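 note: 0% = DMSO wells and -100% = cell-free medium wells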
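Viability of IDH1-knockdown HT-1080 fibrosarcoma cells was assessed by CellTiter-Glo after 48 h at 37 °C with titrated compound; concentration-effect curves were classified by fit quality and response size.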
An asterisk follows results filed as active; i = inactive; ? = inconclusive; nt = no result shown; [ ] = dose if it differs, or a comment. Most compounds without a hit are left out; they make up all but 8% or so of the library. Calls come from the whole dose curve; as a rule, active = well fitted curve in the direction sought with a large enough effect; inconclusive = small, poorly fitted or top-dose-only effect, or another doubt; inactive = no such curve, though single readings can be large; an effect the other way counts as inactive or inconclusive. Potency is the fitted concentration of half-maximal effect.

SMILES	MCF10A rereplic	HT1080NT lethal	SW480 rereplic	KB-V1 cytotox	KB-3-1 cytotox	HT1080 IDH1KD tx
Cn1c(SCC(=O)N/N=C/c2cccs2)nc2ccccc21	-2%	2%	0%	i	i	2%
Cc1ccc(-c2cn3nc(N4CCCC(C(=O)NCc5ccc(F)cc5)C4)sc3n2)cc1 (centres undefined)	nt	nt	nt	i	i	nt
Cc1cccn2c(=O)c3cc(C(N)=S)c(=N)n(CCCN4CCOCC4)c3nc12	?	-14%	8.2µM*	i	i	-4%
O=C(CCl)Nc1ccc2c(c1)OCO2	94%	9.2µM*	?	?	15µM*	18µM*
CCCCC(=O)/C=C/n1c(=S)oc2ccccc21	2.9µM*	10µM*	6.5µM*	?	?	3.7µM*
CCS(=O)(=O)c1nc(S(=O)(=O)c2ccc(C)cc2)c(NCc2ccccc2Cl)s1	nt	nt	nt	i	i	nt
O=C(CCCN1C(=O)/C(=C/c2ccc(F)cc2)SC1=S)NCCCn1ccnc1	21µM*	-4%	-14%	?	i	-20%
ClC(Cl)(c1nnnn1-c1ccccc1)c1nnnn1-c1ccccc1	?	?	13µM*	i	i	6.5µM*
CC1CN(S(=O)(=O)c2cccc(C(=O)OCCOc3ccccc3)c2)CC(C)O1 (centres undefined)	-2%	-2%	-6%	12µM*	i	-8%
COc1ccc(-c2noc(CN(C(=O)C(C)(C)C)C(C)C)n2)cc1	22%	8%	-3%	21µM*	i	9%
Cc1ccc(NC(=O)c2sc3nc(C)nc(N4CCN(c5ccccn5)CC4)c3c2C)c(C)c1	?	-4%	11%	i	i	-9%
CC1CCN(c2nc3ccc(C(=O)NCc4ccccc4Cl)cc3s2)CC1	nt	nt	nt	i	i	nt
Cc1ccc(NC(=O)CN2C(=O)CCc3ccccc32)cc1C	nt	nt	nt	i	i	nt
CCN(CC(=O)Nc1c(C(=O)OC)[nH]c2ccc(C)cc12)c1ccc2c(c1)OCO2	?	1%	13%	7.3µM*	i	0%
COc1ccc(C(C)C)cc1S(=O)(=O)n1cnc(C)c1	?	?	21µM*	i	i	?
COC(=O)CN1C(C(=O)c2ccccc2)=C(OC(=O)c2ccc(C)cc2)c2ccccc2S1(=O)=O	nt	nt	nt	i	i	nt
CC1CN(c2nc3c(c(=O)n(Cc4ccc(Cl)c(Cl)c4)c(=O)n3C)n2C)CC(C)O1 (centres undefined)	?	-7%	?	5.2µM*	?	-16%
Cc1cc2ccccn2c1C(=O)c1ccccc1F	?	15µM*	?	?	?	?
COc1ccc(-c2nc(CSCC(=O)NCCC3=CCCCC3)c(C)o2)cc1OC	4%	-21%	7%	21µM*	i	-9%
CCn1nc(C)c(NS(=O)(=O)c2ccc(C)cc2)c1C	3%	-24%	-4%	16µM*	?	-4%
Nc1ccc(C(=O)C(=O)c2ccc(N)cc2)cc1	-1%	-4%	0%	i	i	0%
Cc1ccc2oc(-c3cccc(NC(=O)c4cccc5c(Cl)cccc45)c3)nc2c1	nt	nt	nt	?	i	nt
COc1cccc2sc(N3CCN(C(=O)c4ccc([N+](=O)[O-])o4)CC3)nc12	23µM*	-25%	?	?	?	-2%
COc1cccc(C2CC(=O)Nc3cc4c(cc32)OCCO4)c1OC(C)C (centres undefined)	?	-9%	?	?	?	-20%
O=C1/C(=C/c2ccccc2O)SC(=S)N1Cc1cccnc1	6.5µM*	7%	?	?	3.3µM*	3%
SMILES	MCF10A rereplic	HT1080NT lethal	SW480 rereplic	KB-V1 cytotox	KB-3-1 cytotox	HT1080 IDH1KD tx
Cc1nc2c(-c3ccc(F)cc3)c(C)nn2c(C)c1CCC(=O)NCc1cccc(Cl)c1	nt	nt	nt	i	?	nt
Cc1ccc(S(=O)(=O)N2CCN(C(=O)c3cc(C4CC4)nc4c3cnn4C(C)C)CC2)cc1	10%	-4%	6%	i	?	0%
NC(=O)c1nsc(C(=O)N(c2ccccc2)C(C(=O)NCc2ccc(F)cc2)c2ccc(O)cc2)c1N (centres undefined)	13µM*	-23%	?	i	i	-23%
CN(C(=O)C1=CC(c2ccc3c(c2)OCO3)=NS(=O)(=O)N1C)c1ccccc1	nt	nt	nt	i	i	nt
CN(C)C(=S)N=c1ssc(=S)n1Cc1ccccc1	?	5.8µM*	5.2µM*	?	?	8.2µM*
COc1cc(/C=C2\CCCc3c2nc2ccccc2c3C(=O)O)cc([N+](=O)[O-])c1O	-5%	13%	-6%	i	i	-8%
NNC(=O)CSc1cccc2cccnc12	-42%	0%	-150%	i	i	14%
CCCCc1ccc(NC(=O)CSCc2cc(=O)[nH][nH]2)cc1	13µM*	-2%	-3%	?	i	10%
Nc1ccc2c(c1)nnn2-c1ccccc1	-6%	1%	6%	i	i	2%
CN=c1c([N+](=O)[O-])nn(-c2ccc3c(c2)OCCO3)n1O	2%	-9%	16µM*	i	i	1%
O=C(NC12CC3CC(CC(C3)C1)C2)c1ccc(=O)oc1	-1%	0%	-8%	i	i	0%
Oc1ccccc1C=NNC(=S)NN=Cc1ccccc1O	18µM*	?	3.7µM*	?	?	?
COc1ccc(-n2c3c(c(=O)[nH]c2=O)C(C(F)(F)F)(C(F)(F)F)N=C(CC(C)C)N3)cc1	-1%	4%	-4%	?	i	-17%
